From PubChem
ALR inh: blocks human ALR sulfhydryl oxidase activity; P55789; purified ALR, DTT oxidation, H2O2 HRP-luminol luminescence; inhibition, % (no concentration beside the values); 290,000 compounds, 3.8% hits;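 active = mean replicate inhibition above about 79%, with every replicate also reaching it, limit read from the data; inconclusive = only one of the two criteria met; inactive = mean below limit and not every replicate reaching it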
Calb FLC: affects C. albicans growth with fluconazole | 300,000 compounds, 0.57% hits | C. albicans CaCi-2 (fluconazole-resistant clinical isolate) + fluconazole, Alamar Blue growth, 48 h | growth inhibition, % (no concentration beside the values);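 active = growth inhibition above about 58% in most replicates, limit read from the data, passing the limit was not always enough; inconclusive = exactly half the replicates above a set limit; inactive = most replicates below a set limit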;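 note: all wells also contain fluconazole at 8 µg/ml as a sub-toxic cotreatment; 0% = median of DMSO wells and 100% = median of geldanamycin control wells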
PP5 primary: PP5 (human) phosphatase inhibition. 320,000 compounds, 0.18% hits. purified PP5c, OMFP substrate fluorescence. AID 1987. inhibition, % at 6.7 µM;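 active = inhibition above the campaign's mean inhibition across all tested compounds plus 3 SD, cut at about 9.5% in these data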;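 note: 0% = DMSO only and 100% = 100 µM cantharidin control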
Target sequence (P53041 whole entry, looked up): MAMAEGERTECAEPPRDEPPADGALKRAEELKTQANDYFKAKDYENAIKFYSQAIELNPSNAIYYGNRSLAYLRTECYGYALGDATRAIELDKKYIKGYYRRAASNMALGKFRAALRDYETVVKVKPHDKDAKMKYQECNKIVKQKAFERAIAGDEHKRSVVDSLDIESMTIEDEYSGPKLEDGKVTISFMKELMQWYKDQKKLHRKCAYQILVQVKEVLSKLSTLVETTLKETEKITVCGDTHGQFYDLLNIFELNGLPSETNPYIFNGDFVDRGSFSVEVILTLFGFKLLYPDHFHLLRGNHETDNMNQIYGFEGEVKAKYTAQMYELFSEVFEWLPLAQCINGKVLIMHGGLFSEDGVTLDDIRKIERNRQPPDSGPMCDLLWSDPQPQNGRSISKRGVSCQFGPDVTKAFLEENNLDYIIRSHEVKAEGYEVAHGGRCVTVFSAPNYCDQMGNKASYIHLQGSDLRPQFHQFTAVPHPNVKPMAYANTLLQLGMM
PP1 counter: blocks human PP1-alpha phosphatase, a PP5 counter-screen; AID 2235; inhibition, % at 6.7 µM; purified PP1alpha, OMFP fluorescence; 320,000 compounds, 0.9% hits;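 active = inhibition above the mean inhibition of all tested compounds plus 3 SD, computed separately for each screening campaign, cut at about 15% in these data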
CSC inhib: cancer stem cell inhibition; cancer stem cell-like cells viability, luminescence; inhibition, % at 7.5 µM; 300,000 compounds, 1.1% hits; AID 2717; in the data active = inhibition above about 75%; inconclusive = no clear call, values can overlap the other calls; tested in HMLE shEcad cells
* = called active by the depositor; ? = inconclusive; · = no result shown. Rows were chosen to be rich in hits. Some 5.4% of all compounds tested hit in one or more screens of this group.

SMILES | ALR inh | Calb FLC | PP5 primary | PP1 counter | CSC inhib
C=CCn1c(C)cc(C2=NNC(=NC(C)(C)C)SC2)c1C | 99* | -4 | 1 | 11 | 33
O=C(COc1ccc(Cl)cc1)NC1CCSC1=O (stereo not drawn) | -11 | 102* | 2 | -5 | -18
O=c1[nH]c(S)c(/C=C2\C=Nc3ccccc32)s1 | 99* | 24 | 0 | 3 | 10
CSC(=NC#N)N1CCN(c2ccccc2)CC1 | 76* | 20 | 0 | -3 | -6
COc1ccc(OC)c(CC(NC(C)=O)C(=O)NC2CCN(c3nnnn3-c3ccccc3)CC2)c1 (stereo not drawn) | -16 | -2 | -2 | -5 | -20
O=C(O)c1ccc(N/N=C2/CCCc3ccccc32)cc1 | 98* | 7 | 0 | -6 | -10
CCNc1ccc(N=Nc2c(C)n(C)n(-c3ccccc3)c2=O)cc1 | 99* | -2 | 3 | 0 | 4
CCOC(=O)N1CCN(C(=S)NC(=O)c2c(-c3c(Cl)cccc3Cl)noc2C)CC1 | -2 | 11 | 0 | 1 | 12
CCC(CC)NC(=O)Cn1c(C(C)NC(C)=O)nc2ccccc21 (stereo not drawn) | 6 | -3 | 3 | -12 | 9
Cc1c(NC(=S)NC(=O)c2cc3ccccc3o2)c(=O)n(-c2ccccc2)n1C | 5 | -2 | 0 | 1 | -2
CCOc1ccc2nc(SCC(=O)Nc3cccc(S(=O)(=O)NC4=NCCCCC4)c3)[nH]c2c1 | 92* | 16 | 1 | -3 | -21
COc1ccc(C)cc1N1C(=N)/C(=C2/Nc3ccccc3S2)C(c2ccccc2)C1=O (stereo not drawn) | · | · | 2 | 6 | 112*
CCOc1ccc(-n2nnc3c(=O)n(CC(=O)Nc4cc(C)on4)cnc32)cc1 | -10 | -12 | -1 | -7 | -6
COc1cc2c(C#N)c(N3CCCC3)nc(N)c2c(N)n1 | 58 | 4 | 2 | 0 | -5
COc1ccc(CNC(=O)CSc2nnc(C)n2-c2ccc(F)cc2)cc1 | · | -7 | 1 | 1 | 0
COc1ccccc1NC(C)C(=O)Nc1ccc(C(C)=O)cc1 (stereo not drawn) | 99* | 6 | 2 | -2 | -3
CC(=O)Nc1cccc(/C(C)=N/Nc2nc3ccccc3s2)c1 | 98* | -29 | 1 | -4 | 9
O=C(C[n+]1cc(-c2ccccc2)n2c1CCC2)Nc1nc(-c2ccccc2)cs1 | -10 | -37 | 2 | 4 | 17
Cc1ccc(C(=O)N2CCN(c3cccc(Cl)c3)CC2)cc1C | -7 | -4 | 2 | -1 | 53
CCCCC(=O)Nc1ncc(S(=O)(=O)c2ccc([N+](=O)[O-])cc2)s1 | -6 | -2 | 1 | 1 | 16
O=C(c1ccc(Cl)cc1Cl)N1CCN(c2ccccn2)CC1 | -1 | -15 | 2 | -8 | -11
Cc1cc(N2C(=O)C(O)=C(C(=O)c3ccco3)C2c2cccc(O)c2)no1 (stereo not drawn) | -4 | 45 | -2 | -4 | -11
COc1ccc(-c2csc(N)n2)cc1 | · | 8 | 3 | -2 | -9
O=C1/C(=C/c2ccccc2)SC(=S)N1CC(=O)N1CCCCC1c1cccnc1 (stereo not drawn) | 4 | 5 | 2 | 17* | 10
CC(=O)NC(Cc1cccc(F)c1)C(=O)NC1CCN(C(=O)Nc2ccccc2)CC1 (stereo not drawn) | 1 | -5 | 0 | -3 | -4
SMILES | ALR inh | Calb FLC | PP5 primary | PP1 counter | CSC inhib
Cc1ccc2sc(NNC(=O)c3cc(-c4cccs4)nc4ccccc34)nc2c1C | 5 | -7 | 1 | 2 | 38
CCOC(=O)N1CCN(C(=O)CCCCn2c(=S)[nH]c3ccsc3c2=O)CC1 | 96* | -16 | 0 | -3 | -2
Cc1ccc(CNc2oc(COc3ccccc3Cl)nc2C#N)cc1 | 0 | -17 | 6 | 4 | -9
Nn1c(Cc2cccc3ccccc23)nnc1SCc1ccccc1Cl | 87* | 6 | 1 | 0 | -13
CN(C)c1ccc(NS(=O)(=O)c2ccc(-c3csnn3)cc2)cc1 | 99* | 3 | 1 | 0 | -1
S=C(Nc1ccccc1Cl)N1CCCC(c2ccccc2)=N1 | -15 | -6 | -3 | -3 | 84*
Cc1cccc(N2CCN(Cc3ccoc3)CC2)c1C | 5 | 0 | 1 | 2 | 10
C/C(CCc1ccc2c(c1)OCO2)=N\NC(=S)NC(C)C | 85* | 3 | -1 | 0 | -15
Oc1c(Br)cc(Br)cc1CNc1ccc(F)cc1 | 98* | 34 | 1 | 1 | -4
Cc1nc(NC(=O)CSc2nnnn2C)sc1C | -2 | 11 | 0 | -3 | 6
